This is a sample that favours compounds with a hit; in the whole collection about 2.9% have one here.
Myeloid diff 2 – myeloid differentiation induction; hit rate 1% among 360,000; calls only at 10 µM; ER-HoxA9 myeloid progenitors, lysozyme-GFP differentiation, flow cytometry;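 active = normalized GFP-positive differentiation at or above the plate's own cutoff, the solvent-only control mean plus 3 SD; inconclusive = no clear call, values can overlap the other calls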;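 note: cells exposed to compound for four days before flow analysis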
Rtt109 HAT inh – blocks Candida albicans Rtt109/Vps75 acetyltransferase activity; Q5AAJ8; hit rate 0.16% among 330,000; purified Rtt109/Vps75, ThioGlo CoA-SH fluorescence, 4 h; AID 540336; inhibition, % at 34.9 µM;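 active = inhibition of at least 50% in every replicate; inconclusive = best replicate reaches 50% inhibition but some replicates fall short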
ABHD5 PLIN5 PPI – blocks binding of human ABHD5 to perilipin-5. hit rate 0.78% among 360,000. Split G. princeps luciferase complementation, luminescence, 4 h. inhibition, % at 4 µM. AID 602281. Q00G26+Q8WTS1;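 active = inhibition above the mean inhibition across every tested compound plus 3 SD, cut at about 22% in these data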;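 note: 0% = DMSO only wells and the 100% control is not disclosed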
Cardio protect – protects H9c2 cardiomyocytes from peroxide injury; AID 588492; protection from H2O2 cell death, % at 20 µM; H2O2 injury protection, ATPLite, 2 h; hit rate 0.63% among 360,000;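 active = compounds giving at least 50% protection of heart cells from peroxide-induced death in the single-dose screen, raw or plate-pattern-corrected value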;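 note: 0% = DMSO wells with peroxide and 100% = DMSO wells without peroxide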
HGIII-sPLA2 inh – Inhibits HGIII-sPLA2 liposome hydrolysis, primary screen | hit rate 0.56% among 370,000 | inhibition, % at 12.2 µM | Q9NZ20 | QFRET BODIPY PC-A2 liposome hydrolysis, fluorescence;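 active = inhibition above mean plus 3 SD of compounds lying within the high and low control bounds, cut at about 19% in these data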;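 note: 0% = median of test compound wells and 100% = no enzyme DMSO wells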
DAGLB inh – blocks human DAGLB lipase activity; HEK293T DAGLB membrane lysate, EnzChek fluorogenic substrate; inhibition, % at 5.17 µM; hit rate 0.059% among 340,000; Q8NCG7; in the data active = inhibition above about 34%;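 note: 0% = enzyme with vehicle and 100% = wells lacking enzyme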
Target sequence (Q8NCG7 whole entry, looked up): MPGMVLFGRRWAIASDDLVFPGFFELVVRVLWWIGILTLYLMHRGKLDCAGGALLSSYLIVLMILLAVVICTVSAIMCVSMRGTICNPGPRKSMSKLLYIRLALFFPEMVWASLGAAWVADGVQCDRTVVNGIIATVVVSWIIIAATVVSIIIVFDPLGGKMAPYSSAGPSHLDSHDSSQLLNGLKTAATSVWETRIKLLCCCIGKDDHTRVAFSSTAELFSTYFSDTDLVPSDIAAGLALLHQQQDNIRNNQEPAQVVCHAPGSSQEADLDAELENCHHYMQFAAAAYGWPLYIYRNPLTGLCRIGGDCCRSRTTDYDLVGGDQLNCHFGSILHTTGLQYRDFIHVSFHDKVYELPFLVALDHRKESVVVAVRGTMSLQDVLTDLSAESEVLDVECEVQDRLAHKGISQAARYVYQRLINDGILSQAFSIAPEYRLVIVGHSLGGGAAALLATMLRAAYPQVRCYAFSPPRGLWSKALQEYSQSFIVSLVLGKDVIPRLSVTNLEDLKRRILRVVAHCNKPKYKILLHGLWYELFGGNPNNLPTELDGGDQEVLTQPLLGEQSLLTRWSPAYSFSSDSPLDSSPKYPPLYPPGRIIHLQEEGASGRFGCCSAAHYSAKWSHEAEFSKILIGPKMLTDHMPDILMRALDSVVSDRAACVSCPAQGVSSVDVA
Myeloid diff – myeloid differentiation induction; ER-HoxA9 myeloid progenitors, GFP/Mac1 double-positive flow; calls only; hit rate 2% among 2,300; shares compounds with Myeloid diff 2; AID 651706;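 active = share of green or green-and-red cells above 9 and 9% in run 1 or 4 and 3% in run 2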
GFP autofluor – counter-screen for myeloid differentiation promoters: compound fluorescence. shares compounds with Myeloid diff 2. ER-HoxA9 myeloid progenitors, no estrogen, GFP autofluorescence flow cytometry; vehicle wells 0%, positive control 100%. fluorescence response, % (no concentration beside the values). hit rate 7.4% among 2,300;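 active = over 5% cells positive for green fluorescent reporter, or over 2% positive for both it and APC stain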;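 note: range taken on the double positive population between DMSO and positive control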
Numbers without * were called inactive; i = inactive; ? = inconclusive; nt = no result shown; + = active, no number.

SMILES	Myeloid diff 2	Rtt109 HAT inh	ABHD5 PLIN5 PPI	Cardio protect	HGIII-sPLA2 inh	DAGLB inh	Myeloid diff	GFP autofluor
CCCCn1nc(NC(=O)CCC)c2cc3cc(OC)ccc3nc21	i	-12	-2	13	4	-1	i	0
O=C(NCCc1c[nH]c2ccccc12)c1cc([N+](=O)[O-])cc([N+](=O)[O-])c1	i	3	1	2	-38	1	nt	nt
Cc1nnsc1C(=O)N/N=C/c1ccccc1	i	-3	-5	13	-6	1	nt	nt
CCn1c(O)c(N=NC(=O)c2cccs2)c2ccccc21	i	-8	0	10	6	-1	nt	nt
CC(=O)Nc1ccc(NC(=S)NC(=O)/C=C/c2ccco2)cc1	i	-3	8	2	8	2	nt	nt
Cc1cnc(NC(=O)CSc2ccccc2)s1	+	-9	9	-3	1	0	i	0
COc1ccc(NC(=O)/C(=C\c2ccco2)NC(=O)c2ccco2)cc1	i	-7	11	0	-4	-1	i	0
OC(c1ccc(F)c(F)c1)c1nc(-c2ccoc2)cs1 (stereo unspecified)	i	nt	20	4	-8	nt	nt	nt
Cn1nc(C(C)(C)C)c([N+](=O)[O-])c1C(=O)Nc1ccc(Br)cc1	i	1	-1	-13	-11	-7	nt	nt
CC(=O)Nc1cccc(-c2ccnc3c2CC(C)(C(=O)NCc2ccc(N(C)C)cc2)O3)c1 (stereo unspecified)	+	nt	0	4	8	nt	i	0
O=C1c2ccccc2NC(c2ccc(F)cc2)N1Cc1ccco1 (stereo unspecified)	i	45	13	-5	-2	-3	i	0
COc1ccccc1Oc1nnnn1-c1ccc(C(N)=O)cc1	i	-4	-2	1	-1	1	i	1
Cc1ccc(NC(=O)CSCC(=O)NCc2cccc(C(F)(F)F)c2)cc1	+	-5	-6	-1	1	-4	i	0
CCC(/C=C1\Oc2ccc(OC)cc2N1C)=C\c1sc2ccccc2[n+]1CCCS(=O)(=O)[O-]	i	7	1	-4	-2	0	i	85*
Cn1c(N=Nc2ccccc2)nc2ccccc21	i	9	-6	-21	0	7	i	0
CC(C)C1Cc2[nH]c(=S)[nH]c(=O)c2C(c2ccc(F)cc2)O1 (stereo unspecified)	i	nt	-7	7	4	nt	nt	nt
Cc1ccc(S(=O)(=O)N2CCCC(C(=O)N3CCN(c4ccccc4)CC3)C2)cc1 (stereo unspecified)	i	7	6	-6	-1	2	nt	nt
C[C@H](O)[C@@H]1C(=O)N2CCc3c([nH]c4cccc(-c5ccccc5)c34)[C@@H]2C[C@@H]1N(C)C(=O)NC1CCCCC1	nt	nt	nt	nt	-21	nt	nt	nt
CC(=O)C1=C(C)N=c2s/c(=C/c3ccc4c(c3)OCO4)c(=O)n2C1c1ccc(N(C)C)cc1 (stereo unspecified)	+	-7	-4	0	-1	3	i	22*
COC(=O)c1cc2c(=O)c3ccccc3oc2nc1/C=C/N(C)C	+	-4	3	44	9	-28	+	1
Cc1[nH]nc2c1C(c1ccc(-c3ccccc3C#N)o1)C(C#N)=C(N)O2 (stereo unspecified)	i	-13	-2	19	nt	1	nt	nt
CC1CCN(c2nc3c(c(=O)n(C)c(=O)n3C)n2Cc2ccccc2)CC1	i	-1	1	8	-1	-2	nt	nt
O=C(NCCOC(=O)c1ccccc1)c1ccc([N+](=O)[O-])cc1	i	-2	2	-3	3	0	nt	nt
Cc1ccc(C2=NCCNC2=O)c(C)c1	i	11	9	10	8	3	i	1
COC(=O)c1cn(NC(=O)c2ccc(OC)c(OC)c2)c(=O)c2ccccc12	+	0	2	-3	4	-1	i	0
SMILES	Myeloid diff 2	Rtt109 HAT inh	ABHD5 PLIN5 PPI	Cardio protect	HGIII-sPLA2 inh	DAGLB inh	Myeloid diff	GFP autofluor
CCCCCC(=O)N1C[C@@H](O)[C@H](n2cc(COC(=O)c3ccccc3)nn2)C[C@@H]1c1ccc(OC)cc1	i	nt	-17	2	-1	-3	i	0
CC(CO)NS(=O)(=O)c1ccc(Br)cc1F (stereo unspecified)	i	-7	2	21	1	-4	nt	nt
C[C@@H]1CC=C[C@H]2[C@H]1C(=O)N(Cc1ccccc1)[C@H]2c1ccc(-c2ccc(F)cc2)cc1F	i	-7	-8	-8	-3	-18	i	0
c1ccc(CNc2ncnc3scc(-c4cccs4)c23)nc1	i	4	0	-14	0	-1	i	1
COc1ccc(-c2csc(NC(=O)Cc3ccccc3)n2)cc1OC	i	6	-5	4	-10	0	nt	nt
Cc1cnc(NC(=O)Cc2ccccc2Cl)s1	i	-7	-3	-4	-1	-2	i	0
COC(=O)CSc1nnc(C)n1-c1cccc(OC)c1	i	-23	6	-5	-1	-1	nt	nt
CC(C)CC(N)c1csc(Nc2ccc(S(C)(=O)=O)cc2)n1 (stereo unspecified)	i	nt	-3	8	17	nt	nt	nt
COc1ccc(NS(=O)(=O)c2cc(NC(=O)c3sccc3C)ccc2N2CCOCC2)cc1	+	0	2	4	-1	-4	i	0
O=C(Nc1ccc2c(c1)OCO2)C1CCN(S(=O)(=O)c2ccc3c(c2)OCCO3)CC1	i	nt	1	-6	-7	-1	i	0
Cc1cccc(CCNc2nc3ccccc3n3nnnc23)c1	+	-1	4	6	4	1	i	0
O=C(NCCO)c1cccc(S(=O)(=O)N2CCCCC2)c1	i	nt	8	2	4	-3	i	0
O=C(/C=C/c1ccc(Cl)c([N+](=O)[O-])c1)Nc1ccc(NC(=O)c2ccco2)cc1	i	4	2	24	10	1	nt	nt
CCOC(=O)Nc1nc(C)c(C(=O)c2ccc(Cl)cc2)s1	i	-6	4	4	-6	2	i	0
CCCC(=O)Nc1nc2ccc(NC(=O)c3ccc(Br)o3)cc2s1	+	nt	10	73*	-17	-6	i	0
O=C(/C=C\c1ccco1)NC(=S)Nc1ccccc1O	i	5	9	-7	2	0	i	0
CCC[C@H]1CC(=O)C=C(c2ccc(OC)cc2)ON1C(=O)OC(C)(C)C	i	10	6	-11	-13	-6	i	0

Compound activity: PubChem BioAssay, several laboratories
